From the supplement of paper PMC6805474

test system: Schistosoma mansoni schistosomula (NMRI); assay: phenotypic severity score (0-4); higher = more antischistosomal effect, active = 2 or more; details: 72 h; 10 µM
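Note: visual microscopic scoring of shape, motility and density changes versus 0.5% DMSO solvent controls, one point per descriptor, degeneracy or death scored 4, mean of duplicate wells.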

Compound	phenotypic severity score
Cc1cc(O)nc(-n2nc(C)cc2C)n1	0 (inactive)
N=C(N)c1ccc(OCCCCCOc2ccc(C(=N)N)cc2)cc1	0 (inactive)
O=C(Nc1ccc(N2CCNCC2)cc1)c1ccn2ncc(-c3cccc(Cl)c3)c2n1	4 (active)
Cc1ccc(S(=O)(=O)N2CCN(C(=O)c3cc(-c4ccccc4)[nH]n3)CC2)cc1	1 (inactive)
c1csc(-c2cnc3sc(NCC4CCOCC4)nn23)c1	0 (inactive)
Brc1cncc(-c2cc(NCCCn3ccnc3)nc(-c3ccccc3)n2)c1	4 (active)
O=C(NC1=NCCS1)c1sc2cc(F)ccc2c1Cl	0 (inactive)
O=C(NCCc1c[nH]c2ccccc12)c1cc2ccccc2oc1=O	0 (inactive)
CCc1ccc(S(=O)(=O)Nc2cc(CN3CCN(CCC(C)C)CC3)ccc2C)cc1	4 (active)
Clc1ccc(CN2CCN(C3=NCCN3)CC2)cc1Cl	0 (inactive)
CC(c1cc(Cl)cc(Cl)c1)N(C)c1ncc2c(N)nc(N)nc2n1 (stereo not drawn)	0 (inactive)
Nc1ncc(-c2ccc(C(F)(F)F)nc2)cc1-c1ccc(C(F)(F)F)nc1	0 (inactive)
FC(F)(F)c1nnc2ccc(Cl)nn12	0 (inactive)
O=C(c1ccc(NCCO)cc1)C1C[C@H]1c1ccc(Cl)cc1 (stereo partly drawn)	0 (inactive)
NCC(=O)N1CCn2c(nc(-c3ccccc3)c2Nc2ccc3c(c2)OCO3)C1	2 (active)
C[C@H]1COc2c(N3CCN(C)CC3)c(F)cc3c(=O)c(C(=O)O)cn1c23	0 (inactive)
COc1ccc(CCN2CCC(NCc3cccc(N(C)C)c3)CC2)cc1	0 (inactive)
COc1cccc2c(C)nc(N=C(N)N)nc12	0 (inactive)
